Screens from PubChem.
Pf Dd2 inh: P. falciparum Dd2 growth inhibition; SYBR Green, 72 h; active compounds read low; activity change, % at 10 µM; 2.3% of 94,000 active; in the data active = activity change below about -80%; inconclusive = no clear call, values can overlap the other calls
C diff growth: inhibitors of Clostridium difficile growth. Clostridium difficile clinical isolate growth, OD600, 24 h; active compounds read low. growth activity, negative = inhibition, % at 16 µg/mL (by protocol). 0.25% of 86,000 active. AID 1259249;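 active = mean growth activity at or below -80% and every replicate also at or below -80%; inconclusive = mean at or below -80% but some replicate above -80%; inactive = mean growth activity above -80%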
T cruzi growth-1: inhibitors of T. cruzi proliferation; AID 624255; T. cruzi beta-gal in NIH3T3, GalScreen luminescence, 90 h; 5.9% of 77,000 active; inhibition, % at 8.34 µM;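 active = mean inhibition above about 93%, with at least 55% of replicates each passing it, limit read from the data, passing the limit was not always enough; inconclusive = only one of those two conditions holds; inactive = neither condition holds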
T cruzi growth-2: blocks T. cruzi growth in NIH3T3 host cells | AID 651739 | T. cruzi beta-gal in NIH3T3, GalScreen luminescence, 90 h | shares compounds with T cruzi growth-1 | inhibition, % at 8.35 µM | 72% of 5,600 active;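 active = mean replicate inhibition above about 95% and at least 55% of replicates individually reaching it, limit read from the data; inconclusive = only one of the two criteria is met; inactive = neither criterion is met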
T cruzi growth-3: blocks T. cruzi growth in NIH3T3 host cells; shares compounds with T cruzi growth-1; T. cruzi beta-gal in NIH3T3, GalScreen luminescence, 90 h; inhibition, % at 2.09 µM; 21% of 5,600 active; AID 651740;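 active = mean inhibition above about 95%, with at least 55% of replicates also reaching it, limit read from the data; inconclusive = meets just one of the two conditions; inactive = meets neither condition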
NIH3T3 tox: kills mouse NIH/3T3 fibroblasts | cytotoxicity (signal decrease), % at 8.35 µM | 14% of 5,600 active | NIH/3T3 viability, CellTiter-Glo ATP luminescence, 90 h | AID 651742 | shares compounds with T cruzi growth-1;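 active = mean signal decrease across replicates above about 35% based on untreated-well scatter, with enough replicates individually passing, limit read from the data; inconclusive = no rule stated though some were filed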
NIH3T3 tox 2: cytotoxicity in mouse NIH/3T3 fibroblasts; 56% of 5,600 active; NIH/3T3 viability, CellTiter-Glo ATP luminescence, 90 h; shares compounds with T cruzi growth-1; inhibition, % at 24.9 µM; AID 651744;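 active = mean loss of cell viability signal at or above a set limit, and enough replicates individually reaching it; inconclusive = meets only the mean limit or only the replicate share; inactive = meets neither condition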
A number is an active result; - = inactive; ? = inconclusive; . = no result shown; ! = not active in a repeat. Rows were chosen to be rich in hits. Some 6.8% of all compounds tested hit in one or more screens of this group.

SMILES | Pf Dd2 inh | C diff growth | T cruzi growth-1 | T cruzi growth-2 | T cruzi growth-3 | NIH3T3 tox | NIH3T3 tox 2
C/C=C/c1ccc([C@@H]2[C@@H](C#N)N(c3ncc(CC)s3)[C@@H]2CO)cc1 | - | - | ? | 101 | 107 | - | 38
O=C([C@H]1[C@H](CO)[C@H]2Cn3c(ccc(-c4ccccc4F)c3=O)[C@@H]1N2C(=O)C1CCC1)N1CCCCC1 | . | - | - | . | . | . | .
O=C(c1ccccn1)N1CC[C@H]2[C@H](CO)Nc3ccc(C#Cc4cccnc4)cc3[C@H]21 | - | - | - | . | . | . | .
O=C(Nc1cccc(F)c1)N1CCCCN2[C@H](C1)[C@@H](c1ccc(-c3ccncc3)cc1)[C@@H]2CO | - | - | 111 | 111 | - | - | -
C[C@H](CO)N1C[C@H](C)[C@H](CN(C)C)Oc2cc(C#Cc3ccc(F)cc3)ccc2S1(=O)=O | - | - | - | . | . | . | .
CO[C@H]1CN(C)C(=O)c2cc(NC(=O)C3CC3)ccc2OC[C@@H](C)N(Cc2cncnc2)C[C@H]1C | - | - | - | . | . | . | .
COc1ccc(CN(C)C[C@@H]2Oc3ccc(NS(=O)(=O)c4ccc(C)cc4)cc3CC(=O)N([C@@H](C)CO)C[C@@H]2C)cc1 | - | - | 108 | - | - | - | -
CN(C)C(=O)c1cccc(-c2ccccc2[C@@H]2[C@@H](C#N)N(C(=O)C3CC3)[C@H]2CO)c1 | ? | - | . | . | . | . | .
C[C@@H]1CCCCO[C@@H](CN(C)S(=O)(=O)c2ccc(F)cc2)[C@@H](C)CN([C@@H](C)CO)C(=O)c2cc(NC(=O)C3CCCCC3)ccc2O1 | - | - | - | . | . | . | .
Cc1ccc(S(=O)(=O)Nc2ccc3c(c2)C(=O)N([C@@H](C)CO)C[C@@H](C)[C@H](CN(C)S(=O)(=O)c2ccc(C)cc2)OCCCC[C@@H](C)O3)cc1 | - | . | 101 | 102 | ? | - | -
CCCN(C)C[C@H]1Oc2cc(C#Cc3ccncc3)ccc2S(=O)(=O)N([C@H](C)CO)C[C@H]1C | - | - | . | . | . | . | .
C[C@H](CO)N1C[C@H](C)[C@@H](CN(C)C(=O)c2ccc3ccn(C)c3c2)OCc2cnnn2CCCC1=O | - | - | 117.1! | - | - | - | -
Cn1cnc(S(=O)(=O)N2CC[C@@H]3[C@H]2c2cc(C#Cc4ccc(F)cc4)ccc2N[C@@H]3CO)c1 | - | - | - | . | . | . | .
COc1ccc(-c2ccc([C@@H]3[C@@H](CO)N(C(=O)NC4CCCC4)[C@H]3C#N)cc2)cc1 | - | - | ? | - | - | - | -
Cc1ccc(S(=O)(=O)N(C)C[C@H]2OCCCC[C@H](C)Oc3ccc(NS(=O)(=O)c4ccc(Cl)cc4)cc3C(=O)N([C@@H](C)CO)C[C@@H]2C)cc1 | - | - | 93.2 | 108.6 | 106.6 | - | -
C[C@@H]1CN([C@@H](C)CO)S(=O)(=O)c2ccc(-c3ccccc3)cc2O[C@H]1CN(C)S(=O)(=O)c1ccccc1F | -84 | - | 124 | 99 | 105 | 56 | 66
COc1ccc2c3c(n(C)c2c1)[C@H](CO)N(C(=O)CN(C)C)CC31CCN(C(=O)C2CCC2)CC1 | - | - | . | . | . | . | .
COc1ccc(CN(C)C[C@H]2OCCCC[C@@H](C)Oc3ccc(NS(=O)(=O)c4ccc(OC)cc4)cc3C(=O)N([C@H](C)CO)C[C@@H]2C)cc1 | - | - | - | . | . | . | .
CN1c2ccc(-c3cccc(C#N)c3)cc2[C@H]2[C@H](CCN2C(=O)C2CCC2)[C@@H]1CO | - | - | - | . | . | . | .
CC(C)CC#Cc1ccc([C@@H]2[C@@H](CO)N3C(=O)CN(C(=O)Cc4ccccc4)C[C@H]23)cc1 | - | - | . | . | . | . | .
C[C@@H]1CCCCO[C@@H](CN(C)C(=O)Nc2ccc(C(F)(F)F)cc2)[C@H](C)CN([C@@H](C)CO)C(=O)c2cc(NC(=O)Nc3ccc(F)cc3)ccc2O1 | - | - | 106 | 101 | 103 | - | -
C[C@H]1CN([C@@H](C)CO)C(=O)c2cc(NC(=O)CCCCCC(=O)Nc3ccccc3N)ccc2O[C@H]1CN(C)Cc1ccc(Oc2ccccc2)cc1 | - | - | . | . | . | . | .
C[C@H](CO)N1C[C@H](C)[C@H](CN(C)Cc2ccc(C(F)(F)F)cc2)OCCCC[C@H](C)Oc2ccc(NC(=O)Nc3cccc4ccccc34)cc2C1=O | - | - | - | . | . | . | .
COCC(=O)N1CC[C@@H]2[C@H]1c1cc(-c3ccccc3)ccc1N(C)[C@@H]2CO | - | - | 107.8 | 96.1 | - | - | -
C[C@H](CO)N1C[C@H](C)[C@H](CN(C)S(=O)(=O)c2ccc(F)cc2)Oc2c(NC(=O)C3CC3)cccc2C1=O | - | - | - | . | . | . | .
SMILES | Pf Dd2 inh | C diff growth | T cruzi growth-1 | T cruzi growth-2 | T cruzi growth-3 | NIH3T3 tox | NIH3T3 tox 2
C[C@H]1CCCCO[C@@H](CN(C)C(=O)Nc2ccc(F)cc2)[C@@H](C)CN([C@@H](C)CO)C(=O)c2cc(NC(=O)Nc3ccc(C(F)(F)F)cc3)ccc2O1 | - | - | 102 | 102 | 111 | - | -
CCc1cnc(N2[C@H](CO)[C@@H](c3ccc(-c4cccc(F)c4)cc3)[C@@H]2C#N)s1 | - | - | - | . | . | . | .
CN1c2ccc(-c3ccc(F)cc3)cc2[C@H]2[C@H](CCN2C(=O)Cc2ccccn2)[C@@H]1CO | - | - | ? | 110.3 | - | - | -
C/C=C/c1ccc2c(c1)O[C@@H](CN(C)Cc1cncnc1)[C@@H](C)CN([C@@H](C)CO)S2(=O)=O | - | - | . | . | . | . | .
C[C@H]1CN([C@@H](C)CO)C(=O)c2cc(NC(=O)CCCN(C)C)ccc2O[C@H]1CN(C)S(=O)(=O)c1cccs1 | - | . | - | . | . | . | .
C[C@@H]1CCCCO[C@@H](CN(C)S(=O)(=O)c2ccc(Cl)cc2)[C@@H](C)CN([C@H](C)CO)C(=O)c2cc(NC(=O)CCC(F)(F)F)ccc2O1 | - | - | - | . | . | . | .
CN1[C@@H]2c3ccc(-c4cccc(F)c4)c(=O)n3C[C@@H]2[C@@H](CO)[C@@H]1C(=O)NC1CCCC1 | - | - | . | . | . | . | .
C[C@@H]1CCCCO[C@H](CN(C)S(=O)(=O)c2cccs2)[C@@H](C)CN([C@@H](C)CO)C(=O)c2cc(NC(=O)Nc3ccccc3)ccc2O1 | . | - | ? | 107 | - | - | -
C[C@@H]1CCCCO[C@@H](CN(C)Cc2ccc(C(F)(F)F)cc2)[C@H](C)CN([C@H](C)CO)C(=O)c2cc(NC(=O)Nc3ccc(F)cc3)ccc2O1 | - | . | 110 | - | 108 | - | 57
C/C=C/c1ccc([C@@H]2[C@@H](CO)N(c3nc(CC)cs3)[C@H]2C#N)cc1 | - | - | - | . | . | . | .
O=C(C[C@H]1C=C[C@@H](NC(=O)CC2CC2)[C@@H](CO)O1)NCc1ccccc1 | - | - | . | . | . | . | .
COc1ccc2c3c([nH]c2c1)[C@H](CO)N(Cc1ccc(Cl)cc1)CC31CN(S(C)(=O)=O)C1 | - | - | . | . | . | . | .
C[C@@H]1CCCCO[C@H](CN(C)CC2CCCCC2)[C@H](C)CN([C@H](C)CO)C(=O)c2cc(NS(=O)(=O)c3ccccc3)ccc2O1 | - | - | - | . | . | . | .
C[C@@H]1CN([C@H](C)CO)C(=O)Cc2cc(NC(=O)Nc3ccccc3)ccc2O[C@@H]1CN(C)Cc1ccc(Cl)c(Cl)c1 | - | - | 102 | 108 | - | - | 104
